An excerpt weighted towards active compounds, which were near 4.1% of everything screened.
DAX1 inh-1 – DAX1 (NR0B1) inhibition, primary screen; 1.1% of 370,000 active; HEK293T StAR-luciferase reporter, SF-1/DAX-1 repression relief; inhibition, % at 6.8 µM;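 active = inhibition above the mean over all tested compounds plus 3 SD, cut at about 3.6% in these data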;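 note: higher inhibition means more luminescence from relief of DAX-1 repression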
DAX1 inh-2 – inhibits human nuclear receptor DAX1 | inhibition, % at 6.75 µM | AID 504766 | HEK293 Gal4-DAX1 luciferase reporter, luminescence | 0.99% of 340,000 active;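 active = inhibition above the mean over all tested compounds plus 3 SD, cut at about 4.2% in these data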;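 note: inhibition shows as a rise in luminescence from relieved DAX1 repression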
Target sequence (P51843 207-470 limits assumed): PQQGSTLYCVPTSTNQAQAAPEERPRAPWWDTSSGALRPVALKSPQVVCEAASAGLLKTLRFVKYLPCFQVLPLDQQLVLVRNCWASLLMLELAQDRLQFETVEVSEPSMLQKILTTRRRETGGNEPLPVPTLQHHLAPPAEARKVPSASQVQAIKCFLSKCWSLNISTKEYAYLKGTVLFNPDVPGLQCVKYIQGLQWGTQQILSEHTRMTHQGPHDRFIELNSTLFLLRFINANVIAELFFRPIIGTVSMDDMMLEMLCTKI
ssDAF12 agonist – S. stercoralis DAF-12 activation, primary screen | HEK293 ssDAF-12/GRIP1 lit1-tk-luc reporter, luminescence; % of 3 µM dafachronic acid response | 1% of 370,000 active | activation, % at 6.8 µM;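 active = activation above the mean over all tested compounds plus 3 SD, cut at about 0.9% in these data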
hgDAF12 agonist – hgDAF-12 agonism, primary luciferase screen; HEK293 GAL4-hgDAF12 UAS-luciferase reporter, agonist luminescence; normalized to butyrate control; activation, % at 6.8 µM; 1.8% of 370,000 active; AID 687014;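 active = activation above a cutoff set at the mean of all screened compounds plus 3 SD, cut at about 10% in these data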
hcDAF-12 act – activators of H. contortus DAF-12 nuclear receptor; HEK293 hcDAF-12 lit1-tk-luc reporter, luminescence; 0% DMSO, 100% Δ7-dafachronic acid; activation, % at 6.8 µM; 1.4% of 370,000 active;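 active = activation above the mean of all tested compounds plus 3 SD, cut at about 5.5% in these data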
LXR ag – LXR-beta agonism as hcDAF-12 counter-screen; shares compounds with hcDAF-12 act; HEK293 Gal4-LXR tk-luc reporter, luminescence, 24 h; normalized: DMSO 0%, positive control 100%; activation, % at 6.8 µM; 3,400 tested, under 10 active; AID 743027;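 active = mean percent activation of the reporter above a cutoff set as the average over tested compounds plus their standard deviation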
hcDAF12 ag – confirmation of H. contortus DAF-12 agonists. 61% of 3,400 active. HEK293 hcDAF-12 lit1-tk-luc reporter, luminescence; % of Δ7-dafachronic acid response. activation, % at 6.8 µM. shares compounds with hcDAF-12 act;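 active = mean activation across triplicate tests above the threshold derived from the earlier primary screen, cut at about 5.5% in these data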
Each line names hits and unclear results; the compound was inactive in the other large screens (follow-up assays come after a bar, where shown); ! = not confirmed by another sample.

Oc1ccc(O)c(Cc2nc3ccccc3s2)c1	none
COC(=O)[C@]12C[C@H](CC(=O)N3CCCC3)C(=O)N(Cc3ccc(Cl)cc3Cl)C1=C[C@H](C(C)C)O[C@@H]2C1CC1	none (no result: DAX1 inh-2)
O=[N+]([O-])c1cccc(-c2nc3ccc([N+](=O)[O-])cc3[nH]2)c1	none
CCCC(=O)Nc1ccc(-c2nc3cc(C)ccc3o2)cc1	DAX1 inh-1 3.9, ssDAF12 agonist 1.7, hgDAF12 agonist 13, hcDAF-12 act 12 | LXR ag inactive | hcDAF12 ag 8.4
COc1ccc(CN2C[C@]3(C=C(C)Cn4c(=O)n(-c5ccccc5)c(=O)n43)N=C2NC(=O)c2ccccc2)c(OC)c1	none (no result: DAX1 inh-2)
COC(=O)N1Cc2ccnnc2CC1c1ccccc1-c1ccc(F)cc1 (stereo not given)	none (no result: DAX1 inh-2)
Cc1cc(NC(=O)CCl)n(-c2nc3ccccc3s2)n1	hcDAF-12 act 6.8 | LXR ag inactive | hcDAF12 ag inactive
CCn1cc(C(=O)N2CCN(c3ccc(F)cc3)CC2)c2cc(OC)c(OC)cc2c1=O	none
CC(=O)N1CCN(C2=NC(=O)N(c3ccc(Br)cc3)C(=O)C2)CC1	none (no result: DAX1 inh-2)
O=C(c1ccc(F)cc1F)N1CCC(Oc2cccnc2)CC1	none (no result: DAX1 inh-2)
COC(=O)[C@]12C[C@H](CC(=O)NCc3ccccc3)C(=O)N(Cc3ccco3)C1=C[C@H](COCc1ccccc1)O[C@@H]2C	none (no result: DAX1 inh-2)
O=C(NNS(=O)(=O)c1ccc(Cl)cc1)c1cc(-c2ccccc2)nc2ccccc12	none
Fc1ccc(C2Nc3cccc4cccc(c34)N2)cc1	hcDAF-12 act 7.1 | LXR ag inactive | hcDAF12 ag inactive
O=C(O)c1ccc(N=Nc2c(O)ccc3ncccc23)cc1	hgDAF12 agonist 12, hcDAF-12 act 6.6 | LXR ag inactive | hcDAF12 ag 10
Cc1ccccc1CN1CCCCC(NC(=O)C(C)(C)C)C1=O (stereo not given)	none (no result: DAX1 inh-2)
COCCN1CC(=O)N2C(c3cccc(C)c3)c3[nH]c4ccccc4c3C[C@H]2C1=O (stereo not given in full)	hcDAF-12 act 9.6 | LXR ag inactive | hcDAF12 ag inactive
Cc1cccc(N2O[C@H]3C=C[C@@H]2C3)n1	hcDAF-12 act 9.4 (no result: DAX1 inh-2) | LXR ag inactive | hcDAF12 ag 5.6
Oc1oc(-c2ccccc2)nc1C=Nc1cccc2ccccc12	hcDAF-12 act 12 | LXR ag inactive | hcDAF12 ag inactive
CN(C)CCNC(=O)C(=O)C1C(=O)Nc2ccccc21 (stereo not given)	ssDAF12 agonist 0.9, hcDAF-12 act 8.0 (no result: DAX1 inh-2) | LXR ag inactive | hcDAF12 ag inactive
Cn1c(NC(=O)c2ccccc2)nc(Cc2ccccc2)c1-c1ccccc1	none (no result: DAX1 inh-2)
C=CCN1C(=O)[C@H](CC(=O)NCCCC)[C@@]2(C(=O)OCC)CCCC=C12	none (no result: DAX1 inh-2)
C=CCn1c(SCC(=O)Nc2ccccc2-c2ccccc2)nnc1-c1ccccc1	none (no result: DAX1 inh-2)
CC(C)c1ccc(-c2cc(C(=O)NN3CCN(C)CC3)c3ccccc3n2)cc1	hcDAF-12 act 7.3 | LXR ag inactive | hcDAF12 ag 6.0
Cc1cc(C)nc(SCC(=O)OCC(=O)Nc2nc3ccccc3s2)n1	hcDAF-12 act 8.5 | LXR ag inactive | hcDAF12 ag 6.5
Cc1ccc(-c2cc(-c3nnc(SCC(=O)Nc4cccc5ccccc45)n3N)[nH]n2)cc1	none (no result: DAX1 inh-2)
CCCCc1nnc(NC(=O)Cn2cnc3ccccc3c2=O)s1	none
O=C1C=CC(=O)N1c1ccc2ccccc2c1	hcDAF-12 act 7.4 | LXR ag inactive | hcDAF12 ag inactive
Cc1cccc(CCNC(=O)CSc2nc3c([nH]2)c(=O)n(C)c(=O)n3C)c1	none (no result: DAX1 inh-2)
Cc1ccc(-n2c(C)nc3ccsc3c2=O)cc1	none
O=C(NN=C(Cc1ccccc1)Cc1ccccc1)c1ccc(F)cc1	hcDAF-12 act 6.8 | LXR ag inactive | hcDAF12 ag inactive
O=C(O)c1ccccc1C(=O)c1ccc2c(c1)CCC2	hcDAF-12 act 6.9 | LXR ag inactive | hcDAF12 ag inactive
N[C@@H](Cc1ccc(O)c(O)c1)C(=O)O	none
O=C1/C(=C/Nc2cccc([N+](=O)[O-])c2)CCc2ccccc21	hgDAF12 agonist 16, hcDAF-12 act 8.1 | LXR ag inactive | hcDAF12 ag 5.8
O=c1[nH]c2cc(Br)c(Br)nc2[nH]1	none (no result: DAX1 inh-2)
O=C(c1ccco1)c1coc2c1cc(O)c1ccccc12	ssDAF12 agonist 1.0, hcDAF-12 act 7.9 | LXR ag inactive | hcDAF12 ag 6.1
CN(C)c1ccc(NC(=O)CCN2C(=O)c3cccc([N+](=O)[O-])c3C2=O)cc1	hcDAF-12 act 7.0 | LXR ag inactive | hcDAF12 ag inactive
O=C(C1CCCN1S(=O)(=O)c1ccccc1[N+](=O)[O-])N1CCN(c2ccccc2)CC1 (stereo not given)	none (no result: DAX1 inh-2)
O=C1CCCC2=C1Sc1ccccc1N2	hcDAF-12 act 7.8 (no result: DAX1 inh-2) | LXR ag inactive | hcDAF12 ag inactive
COc1ccc(Cl)cc1C1=NOC2(CCC2)C(=O)N1Cc1ccc(NC(C)=O)cc1	hcDAF-12 act 9.4 (no result: DAX1 inh-2) | LXR ag inactive | hcDAF12 ag inactive
COC(=O)[C@]12C[C@H](CC(=O)NCC34CC5CC(CC(C5)C3)C4)C(=O)N(CCc3ccc(OC)c(OC)c3)C1=C[C@H](C(C)(C)C)O[C@@H]2C	none (no result: DAX1 inh-2)
Cc1ccc(NC(=O)CSc2cn[nH]n2)cc1	hcDAF-12 act 7.0 | LXR ag inactive | hcDAF12 ag inactive
COc1ccc(CC(=O)NNC(=O)c2ccc(Br)o2)cc1	none
CCCCNC(=O)OC1CCC12CCC(c1ccccc1)CC2 (stereo not given)	none (no result: DAX1 inh-2)
O=C(/C=C/Nc1ccc(F)cc1)c1cccs1	DAX1 inh-1 4.5, ssDAF12 agonist 1.7, hgDAF12 agonist 12, hcDAF-12 act 11 | LXR ag inactive | hcDAF12 ag 18
O=C(/C=C/c1c[nH]c2ccccc12)c1cccc2ccccc12	hcDAF-12 act 11 | LXR ag inactive | hcDAF12 ag inactive
Cc1sc2ncnc(N[C@@H](Cc3c[nH]c4ccccc34)C(=O)O)c2c1C	hcDAF-12 act 7.0 | LXR ag inactive | hcDAF12 ag 5.7
CNC(=O)CSc1ncnc2c1cnn2-c1ccccc1	hcDAF-12 act 7.4 | LXR ag inactive | hcDAF12 ag inactive
O=C(NCc1cccs1)C(NS(=O)(=O)c1cccc2nsnc12)c1ccccc1 (stereo not given)	hcDAF-12 act 7.1 | LXR ag inactive | hcDAF12 ag inactive
Cc1cc(C)nc(NC(=O)CSc2nc3ccccc3s2)n1	ssDAF12 agonist 2.1, hcDAF-12 act 7.7 | LXR ag inactive | hcDAF12 ag 9.3
Cc1nc2ccc(NC(=O)c3ccc(F)cc3F)cc2c(=O)[nH]1	none (no result: DAX1 inh-2)

Screening data as filed in PubChem BioAssay.
